From PubChem BioAssay (NCI)
About 79,000 compounds went through this panel and 15% of them were active in at least one assay; those are over-represented in the sample as a whole. The source made the active and inactive calls. Rule as the data show it: active = growth inhibition above about 70%; inactive = the rest. Where a SMILES comes first, the peptide text is derived from it. [ ]: non-standard residue; d: D form. The star is where a group is joined. ξ: configuration not given here. NMeF = CN[C@@H](Cc1ccccc1)C(=O)O; dThr(3ξ) = CC(O)[C@@H](N)C(=O)O; dNMeL = CN[C@H](CC(C)C)C(=O)O; NMeV = CN[C@H](C(=O)O)C(C)C; ξNMeN = CNC(CC(N)=O)C(=O)O; NMeA = CN[C@@H](C)C(=O)O; ξNMeV = CNC(C(=O)O)C(C)C; Boc = CC(C)(C)OC(=O)*; OBn = c1ccc(CO*)cc1; ξLac = CC(O)C(=O)O

Assay: NCI Yeast Anticancer Drug Screen. Data for the sgs1 mgt1 strain (AID 161);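 also: 0% = growth of cultures given vehicle only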
Conditions: S. cerevisiae sgs1 mgt1 strain, at 50.0 µM, active compounds read high
Summary of the method: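 Percent growth inhibition was derived by comparing compound-exposed mutant yeast with vehicle-exposed cultures. The strain carries alterations in DNA damage repair.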

Structure (SMILES) | growth inhibition
CC(=O)OC(C)[C@@H](NC(=O)[C@@H](CC(C)C)N(C)C(=O)[C@@H]1CCCN1C(=O)C(C)O)C(=O)OCc1ccccc1 (stereo not given in full) (H-[ξLac]P[dNMeL][dThr(3ξ)](Ac)-OBn) | -16.8% (inactive)
Cc1cccc(OC(=O)Oc2cccc(C)c2)c1 | -4.35% (inactive)
Cc1ccc(S(=O)(=O)NNC(=O)c2cccnc2)cc1 | 1.35% (inactive)
C/C(=N\N=C\N(C)S(=O)(=O)c1ccc(C)cc1)c1ccccc1 | -6.3% (inactive)
CC(O)C(C)C(N)C(=O)O (stereo not given) | -1.05% (inactive)
CCOC(=O)C1CCCc2sc(N)c(C#N)c21 (stereo not given) | 4.2% (inactive)
CC12CCC(CC1)C2(C)C | 0.15% (inactive)
CN(C)C(=S)SCC(=O)c1ccccc1 | -16.6% (inactive)
CSc1cc(Cl)c(C)cc1S(=O)(=O)NC(=O)NNc1cccc(C(F)(F)F)n1 | 9.5% (inactive)
O=C(OC1CCCC1OC(=O)c1ccccc1)c1ccccc1 (stereo not given) | 1.6% (inactive)
CNC(=O)c1cccc([N+](=O)[O-])c1 | 21.7% (inactive)
S=C1CNC(=S)CN1 | 0.7% (inactive)
[O-]/[N+](=C\c1cccc(O)c1)c1ccccc1 | 11.8% (inactive)
CCCc1cc(=O)oc2c3c(c4c(c12)OC(C)(C)C=C4)O[C@H](C)[C@@H](C)C3O (stereo not given in full) | -1.45% (inactive)
O=[N+]([O-])c1ccc(N/N=C2/CC(c3ccccc3)C(c3ccccc3)=C2Cl)c([N+](=O)[O-])c1 (stereo not given) | 9.45% (inactive)
COc1nc(NC2OC(COC(C)=O)C(OC(C)=O)C(OC(C)=O)C2OC(C)=O)c(-c2csc(N)n2)c(=O)n1C (stereo not given) | -18.8% (inactive)
O=c1[nH]cnc2nn(C3OC(CO)C(O)C3O)nc12 (stereo not given) | 1.5% (inactive)
Cn1c(=O)c2c(ncn2CCSCC2=NS(=O)(=O)c3cc(S(N)(=O)=O)c(C(F)(F)F)cc3N2)n(C)c1=O | -6.5% (inactive)
CC(C)CNC(=O)c1ccccc1 | -1.6% (inactive)
CCOc1c(N=Nc2ccc([N+](=O)[O-])cc2)c(C)nn1C(N)=S | 15.3% (inactive)

Structure (SMILES) | growth inhibition
Clc1ccc(-c2nnc(-c3ccc4ccccc4c3)o2)cc1Cl | 7.15% (inactive)
O=C(O)C1C2CCC3C(C(=O)O)C3C21 (stereo not given) | -4.95% (inactive)
c1ccc(C2CCN3c4ccc5ccccc5c4NCC23)cc1 (stereo not given) | 45.6% (inactive)
CCOC(=O)/C=C(/C)N(CC)CC | 12.2% (inactive)
CCCCCCCCCCCCOC1C(COCCN2CCCCC2)OC2OC(C)(C)OC21 (stereo not given) | 89.7% (active)
CC1NC(=O)CC(c2ccccc2)N(N=O)C1c1ccccc1 (stereo not given) | -4.1% (inactive)
CCCCCC(=O)NC1CCCCC1 | 8.15% (inactive)
O=C(Cl)c1cccc2c([N+](=O)[O-])cccc12 | -2.35% (inactive)
Nc1cccc(CCc2nc(N)nc(N)c2-c2ccc(Cl)cc2)c1 | 13.8% (inactive)
CCCCCC(=O)OCC(Br)CBr (stereo not given) | 22.5% (inactive)
O=c1[nH]ncc2ccc([N+](=O)[O-])cc12 | -1.25% (inactive)
CCC1(CC)C(=O)C(CC)(CC)C1=O | 38% (inactive)
O=C(Nc1nnc(C(F)(F)F)s1)c1c(F)cccc1F | 24.9% (inactive)
NC12CCC(CC1)C2 | -14.1% (inactive)
N#Cc1c(N)[nH]c(=S)c(C#N)c1-c1ccccc1 | 47.4% (inactive)
CC(=O)c1cccc(NC(=O)OCC2CC3C=CC2C3)c1 (stereo not given) | 45.9% (inactive)
C=CCNC(=S)Nc1ccccc1 | 4.25% (inactive)
Clc1ccc(-c2cc(-c3cc(-c4ccc(Cl)cc4Cl)n[nH]3)[nH]n2)c(Cl)c1 | -5.3% (inactive)
COC(=O)[C@H](C)N(C)C(=O)C(CC(N)=O)N(C)C(=O)[C@H](Cc1ccccc1)N(C)C(=O)[C@@H]1CCCN1C(=O)[C@H](C(C)C)N(C)C(=O)C(C(C)C)N(C)C(=O)[C@@H](NC(=O)OC(C)(C)C)C(C)C (stereo not given in full) (Boc-V[ξNMeV][NMeV]P[NMeF][ξNMeN][NMeA]-OMe) | -13.9% (inactive)
Cc1cc(C2(O)CCCc3ccccc32)[n+]([O-])cc1C (stereo not given) | -9.4% (inactive)
